Columns and labels:
Test in all cases: DAPPL (digital affinity profiling via proximity ligation, sequencing); 10 mM Tris-HCl pH 7.5, 50 mM NaCl, 1 mM DTT, 4% glycerol, room temperature, 30 min; GST-TFs on glutathione beads, 16-mer random dsDNA library, 0.1% formaldehyde crosslink after washing; high values mean tight binding
FLI1 = biological target: T1, FLI1 (Homo sapiens, UniProt Q01543 1-452); settings: protein: recombinant; tags: N-terminal GST; dsDNA, one strand shown
T1 sequence: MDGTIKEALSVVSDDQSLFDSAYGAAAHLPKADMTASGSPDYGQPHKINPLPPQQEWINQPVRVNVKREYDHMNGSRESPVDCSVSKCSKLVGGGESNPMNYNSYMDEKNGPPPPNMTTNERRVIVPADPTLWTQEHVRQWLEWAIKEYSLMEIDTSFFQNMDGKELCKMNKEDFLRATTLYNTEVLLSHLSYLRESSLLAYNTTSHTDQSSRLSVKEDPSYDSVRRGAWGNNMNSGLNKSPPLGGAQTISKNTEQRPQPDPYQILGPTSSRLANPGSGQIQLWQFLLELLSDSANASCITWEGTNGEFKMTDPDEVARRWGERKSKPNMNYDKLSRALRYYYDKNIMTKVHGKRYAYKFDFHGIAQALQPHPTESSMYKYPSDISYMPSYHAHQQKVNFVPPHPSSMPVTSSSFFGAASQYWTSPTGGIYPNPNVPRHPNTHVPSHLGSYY
Summary of the method: (§1)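 GST fusions of human transcription factors were expressed in yeast and captured with glutathione beads. Once given DNA barcodes and pooled alongside a tag-only sample, they were incubated for 30 min at room temperature with 200 nmole of a random double-stranded 16-mer DNA library in Tris/NaCl/DTT/glycerol buffer, then washed, crosslinked (0.1% formaldehyde), proximity-ligated, PCR-amplified and sequenced on an Illumina NextSeq500. The binding signal of each hexamer is its read frequency for a factor divided by its frequency for the tag-only sample.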

ELK1 = biological target: T2, ELK1 (Homo sapiens, UniProt P19419 1-428); settings: protein: recombinant; tags: N-terminal GST; dsDNA, one strand shown
T2 sequence: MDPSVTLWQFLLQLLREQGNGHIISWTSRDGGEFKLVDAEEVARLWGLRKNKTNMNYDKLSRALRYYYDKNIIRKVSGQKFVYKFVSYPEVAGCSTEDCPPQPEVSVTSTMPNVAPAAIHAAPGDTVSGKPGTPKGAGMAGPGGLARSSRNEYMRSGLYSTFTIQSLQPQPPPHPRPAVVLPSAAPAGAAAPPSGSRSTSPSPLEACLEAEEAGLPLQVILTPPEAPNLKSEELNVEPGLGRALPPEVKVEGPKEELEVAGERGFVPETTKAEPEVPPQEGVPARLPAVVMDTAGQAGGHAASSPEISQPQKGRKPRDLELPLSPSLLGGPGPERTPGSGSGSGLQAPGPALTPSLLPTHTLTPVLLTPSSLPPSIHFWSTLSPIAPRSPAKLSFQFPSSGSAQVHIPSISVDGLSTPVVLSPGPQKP
Summary of the method: as §1

GABPA = biological target: T3, GABPA (Homo sapiens, UniProt Q06546 1-454); settings: protein: recombinant; tags: N-terminal GST; dsDNA, one strand shown
T3 sequence: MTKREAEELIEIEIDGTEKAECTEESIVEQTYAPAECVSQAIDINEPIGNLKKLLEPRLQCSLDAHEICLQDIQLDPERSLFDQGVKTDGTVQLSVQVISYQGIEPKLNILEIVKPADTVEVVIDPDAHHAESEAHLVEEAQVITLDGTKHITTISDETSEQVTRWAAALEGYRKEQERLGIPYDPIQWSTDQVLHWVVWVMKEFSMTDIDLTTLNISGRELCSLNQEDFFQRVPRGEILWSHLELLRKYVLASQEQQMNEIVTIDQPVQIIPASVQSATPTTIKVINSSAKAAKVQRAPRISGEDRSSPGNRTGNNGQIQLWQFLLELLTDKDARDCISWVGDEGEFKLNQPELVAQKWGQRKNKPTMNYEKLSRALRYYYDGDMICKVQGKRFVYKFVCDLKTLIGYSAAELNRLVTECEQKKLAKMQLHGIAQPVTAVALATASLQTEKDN
Summary of the method: as §1

ERG = biological target: T4, ERG (Homo sapiens, UniProt P11308 1-479); settings: protein: recombinant; tags: N-terminal GST; dsDNA, one strand shown
T4 sequence: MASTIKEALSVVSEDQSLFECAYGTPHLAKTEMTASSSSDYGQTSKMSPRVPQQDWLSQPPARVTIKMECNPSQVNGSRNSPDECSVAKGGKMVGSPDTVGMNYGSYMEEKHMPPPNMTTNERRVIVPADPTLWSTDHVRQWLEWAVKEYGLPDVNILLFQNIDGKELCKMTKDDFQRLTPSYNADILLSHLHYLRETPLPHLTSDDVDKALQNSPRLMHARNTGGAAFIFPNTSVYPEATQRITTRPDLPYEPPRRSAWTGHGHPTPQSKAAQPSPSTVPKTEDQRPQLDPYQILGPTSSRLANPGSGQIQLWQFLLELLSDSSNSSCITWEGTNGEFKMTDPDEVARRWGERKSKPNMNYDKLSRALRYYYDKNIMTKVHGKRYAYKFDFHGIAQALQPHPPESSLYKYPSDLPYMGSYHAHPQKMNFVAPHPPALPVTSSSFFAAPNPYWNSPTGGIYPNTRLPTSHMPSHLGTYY
Summary of the method: as §1

ELF1 = ELF1 (Homo sapiens, UniProt P32519 1-619); settings: protein: recombinant; tags: N-terminal GST; dsDNA, one strand shown
Summary of the method: as §1

EHF = biological target: T5, EHF (Homo sapiens, UniProt Q9NZC4 1-300); settings: protein: recombinant; tags: N-terminal GST; dsDNA, one strand shown
T5 sequence: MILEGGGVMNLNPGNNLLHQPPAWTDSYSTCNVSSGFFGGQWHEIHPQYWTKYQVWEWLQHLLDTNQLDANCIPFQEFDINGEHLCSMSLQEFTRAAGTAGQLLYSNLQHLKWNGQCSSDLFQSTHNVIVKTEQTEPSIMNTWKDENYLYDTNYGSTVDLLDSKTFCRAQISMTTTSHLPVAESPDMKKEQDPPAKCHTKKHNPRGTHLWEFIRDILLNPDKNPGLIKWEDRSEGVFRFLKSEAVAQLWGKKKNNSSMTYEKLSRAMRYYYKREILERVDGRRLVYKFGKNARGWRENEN
Summary of the method: as §1

SPI1 = SPI1 (Homo sapiens, UniProt P17947 1-270); settings: protein: recombinant; tags: N-terminal GST; dsDNA, one strand shown
Summary of the method: as §1

SPIB = SPIB (Homo sapiens, UniProt Q01892 1-262); settings: protein: recombinant; tags: N-terminal GST; dsDNA, one strand shown
Summary of the method: as §1

ELK3 = biological target: T6, ELK3 (Homo sapiens, UniProt P41970 1-407); settings: protein: recombinant; tags: N-terminal GST; dsDNA, one strand shown
T6 sequence: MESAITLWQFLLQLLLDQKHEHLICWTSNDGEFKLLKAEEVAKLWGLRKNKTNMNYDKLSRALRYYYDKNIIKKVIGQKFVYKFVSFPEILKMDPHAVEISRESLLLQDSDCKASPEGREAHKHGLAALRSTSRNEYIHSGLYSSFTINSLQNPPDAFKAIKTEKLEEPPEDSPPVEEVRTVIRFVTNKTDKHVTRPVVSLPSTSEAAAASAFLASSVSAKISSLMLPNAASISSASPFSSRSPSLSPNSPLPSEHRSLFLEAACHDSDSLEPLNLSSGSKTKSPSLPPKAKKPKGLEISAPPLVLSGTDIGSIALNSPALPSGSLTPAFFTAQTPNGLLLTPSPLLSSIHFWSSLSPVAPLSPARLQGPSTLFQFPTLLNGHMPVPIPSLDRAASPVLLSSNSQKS
Summary of the method: as §1

FEV = biological target: T7, FEV (Homo sapiens, UniProt Q99581 1-238); settings: protein: recombinant; tags: N-terminal GST; dsDNA, one strand shown
T7 sequence: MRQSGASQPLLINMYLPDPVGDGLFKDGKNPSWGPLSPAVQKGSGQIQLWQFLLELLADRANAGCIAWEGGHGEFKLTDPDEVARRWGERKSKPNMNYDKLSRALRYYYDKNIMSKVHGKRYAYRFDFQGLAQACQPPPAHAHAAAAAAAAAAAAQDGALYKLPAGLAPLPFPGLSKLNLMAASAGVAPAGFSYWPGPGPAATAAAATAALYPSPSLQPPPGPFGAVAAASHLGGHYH
Summary of the method: as §1

ETV5 = ETV5 (Homo sapiens, UniProt P41161 1-510); settings: protein: recombinant; tags: N-terminal GST; dsDNA, one strand shown
Summary of the method: as §1

HSF1 = HSF1 (Homo sapiens, UniProt Q00613 1-529); settings: protein: recombinant; tags: N-terminal GST; chain copies: 3; dsDNA, one strand shown
Summary of the method: as §1

SPIC = biological target: T8, SPIC (Homo sapiens, UniProt Q8N5J4 1-248); settings: protein: recombinant; tags: N-terminal GST; dsDNA, one strand shown
T8 sequence: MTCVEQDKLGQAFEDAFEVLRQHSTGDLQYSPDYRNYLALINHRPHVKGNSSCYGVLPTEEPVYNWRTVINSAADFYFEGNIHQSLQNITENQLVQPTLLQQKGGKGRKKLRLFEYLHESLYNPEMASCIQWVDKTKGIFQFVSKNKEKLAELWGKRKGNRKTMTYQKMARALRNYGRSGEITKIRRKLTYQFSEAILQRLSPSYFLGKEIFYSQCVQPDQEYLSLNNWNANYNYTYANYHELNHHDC
Summary of the method: as §1

ELF4 = ELF4 (Homo sapiens, UniProt Q99607 1-663); settings: protein: recombinant; tags: N-terminal GST; dsDNA, one strand shown
Summary of the method: as §1

ELK4 = biological target: T9, ELK4 (Homo sapiens, UniProt P28324-2 1-405); settings: protein: recombinant; tags: N-terminal GST; dsDNA, one strand shown
T9 sequence: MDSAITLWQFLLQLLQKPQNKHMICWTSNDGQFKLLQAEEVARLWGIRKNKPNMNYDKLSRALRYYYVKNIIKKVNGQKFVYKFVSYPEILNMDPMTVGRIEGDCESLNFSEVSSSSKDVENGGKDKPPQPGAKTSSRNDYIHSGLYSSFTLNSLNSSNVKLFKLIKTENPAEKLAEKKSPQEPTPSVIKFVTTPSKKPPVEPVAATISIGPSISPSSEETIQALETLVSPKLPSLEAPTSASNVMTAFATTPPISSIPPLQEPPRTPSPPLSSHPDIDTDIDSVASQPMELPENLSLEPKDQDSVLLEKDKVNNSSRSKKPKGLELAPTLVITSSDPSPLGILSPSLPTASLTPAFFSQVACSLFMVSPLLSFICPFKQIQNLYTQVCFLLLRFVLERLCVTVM
Summary of the method: as §1

ETV2 = biological target: T10, ETV2 (Homo sapiens, UniProt O00321 1-342); settings: protein: recombinant; tags: N-terminal GST; dsDNA, one strand shown
T10 sequence: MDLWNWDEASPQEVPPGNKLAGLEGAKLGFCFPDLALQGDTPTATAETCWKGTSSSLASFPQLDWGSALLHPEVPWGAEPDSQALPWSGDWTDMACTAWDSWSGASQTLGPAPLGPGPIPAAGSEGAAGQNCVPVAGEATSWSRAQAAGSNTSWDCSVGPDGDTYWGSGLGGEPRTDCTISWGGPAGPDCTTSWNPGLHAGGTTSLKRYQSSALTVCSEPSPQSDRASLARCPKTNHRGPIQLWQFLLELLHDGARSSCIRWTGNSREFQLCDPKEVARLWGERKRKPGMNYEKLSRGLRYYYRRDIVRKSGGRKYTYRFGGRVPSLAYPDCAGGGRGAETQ
Summary of the method: as §1

ELF3 = biological target: T11, ELF3 (Homo sapiens, UniProt P78545 1-371); settings: protein: recombinant; tags: N-terminal GST; dsDNA, one strand shown
T11 sequence: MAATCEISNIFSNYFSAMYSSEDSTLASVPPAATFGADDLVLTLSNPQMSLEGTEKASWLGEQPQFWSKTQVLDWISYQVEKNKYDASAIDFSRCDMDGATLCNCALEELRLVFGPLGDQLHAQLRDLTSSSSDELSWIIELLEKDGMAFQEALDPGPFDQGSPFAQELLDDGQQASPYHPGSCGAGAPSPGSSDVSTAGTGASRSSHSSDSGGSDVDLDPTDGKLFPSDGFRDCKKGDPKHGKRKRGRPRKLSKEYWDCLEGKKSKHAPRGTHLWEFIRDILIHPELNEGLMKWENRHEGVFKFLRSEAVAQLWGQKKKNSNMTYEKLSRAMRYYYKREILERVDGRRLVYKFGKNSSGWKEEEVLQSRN
Summary of the method: as §1

CRX = CRX (Homo sapiens, UniProt O43186 1-299); settings: protein: recombinant; tags: N-terminal GST; dsDNA, one strand shown
Summary of the method: as §1

ETV1 = ETV1 (Homo sapiens, UniProt P50549 1-477); settings: protein: recombinant; tags: N-terminal GST; dsDNA, one strand shown
Summary of the method: as §1

Chain of CRX (O43186 whole entry): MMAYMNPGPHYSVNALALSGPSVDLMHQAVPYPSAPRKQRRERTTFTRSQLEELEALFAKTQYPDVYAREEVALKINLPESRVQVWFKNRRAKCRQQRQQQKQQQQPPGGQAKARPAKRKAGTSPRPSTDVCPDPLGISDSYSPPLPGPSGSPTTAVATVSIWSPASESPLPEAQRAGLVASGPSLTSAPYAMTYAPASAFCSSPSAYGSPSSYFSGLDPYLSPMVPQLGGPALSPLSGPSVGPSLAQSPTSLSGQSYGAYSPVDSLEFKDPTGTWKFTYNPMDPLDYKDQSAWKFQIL
Chain of HSF1 (Q00613 whole entry): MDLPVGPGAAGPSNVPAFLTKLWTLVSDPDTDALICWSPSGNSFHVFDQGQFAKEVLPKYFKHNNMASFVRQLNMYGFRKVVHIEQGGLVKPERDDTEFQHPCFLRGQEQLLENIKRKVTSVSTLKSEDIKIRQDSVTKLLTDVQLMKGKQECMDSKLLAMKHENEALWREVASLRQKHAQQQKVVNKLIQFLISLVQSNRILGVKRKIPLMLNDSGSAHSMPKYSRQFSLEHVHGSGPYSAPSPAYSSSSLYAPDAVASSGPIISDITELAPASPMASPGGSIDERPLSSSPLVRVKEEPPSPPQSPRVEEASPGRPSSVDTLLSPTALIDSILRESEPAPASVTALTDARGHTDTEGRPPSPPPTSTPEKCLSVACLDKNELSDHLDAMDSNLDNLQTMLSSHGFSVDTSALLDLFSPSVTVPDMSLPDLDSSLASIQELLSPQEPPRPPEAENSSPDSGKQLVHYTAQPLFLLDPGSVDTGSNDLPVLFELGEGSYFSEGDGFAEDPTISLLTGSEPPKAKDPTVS
Chain of SPIB (Q01892 whole entry): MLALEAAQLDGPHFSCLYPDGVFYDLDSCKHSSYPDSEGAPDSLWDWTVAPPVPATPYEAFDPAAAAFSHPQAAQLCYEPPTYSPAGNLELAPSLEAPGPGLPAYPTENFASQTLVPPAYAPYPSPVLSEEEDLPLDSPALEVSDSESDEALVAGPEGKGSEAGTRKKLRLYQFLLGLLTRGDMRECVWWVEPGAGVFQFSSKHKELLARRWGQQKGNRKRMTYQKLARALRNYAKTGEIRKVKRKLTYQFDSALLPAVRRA
Chain of ELF4 (Q99607 whole entry): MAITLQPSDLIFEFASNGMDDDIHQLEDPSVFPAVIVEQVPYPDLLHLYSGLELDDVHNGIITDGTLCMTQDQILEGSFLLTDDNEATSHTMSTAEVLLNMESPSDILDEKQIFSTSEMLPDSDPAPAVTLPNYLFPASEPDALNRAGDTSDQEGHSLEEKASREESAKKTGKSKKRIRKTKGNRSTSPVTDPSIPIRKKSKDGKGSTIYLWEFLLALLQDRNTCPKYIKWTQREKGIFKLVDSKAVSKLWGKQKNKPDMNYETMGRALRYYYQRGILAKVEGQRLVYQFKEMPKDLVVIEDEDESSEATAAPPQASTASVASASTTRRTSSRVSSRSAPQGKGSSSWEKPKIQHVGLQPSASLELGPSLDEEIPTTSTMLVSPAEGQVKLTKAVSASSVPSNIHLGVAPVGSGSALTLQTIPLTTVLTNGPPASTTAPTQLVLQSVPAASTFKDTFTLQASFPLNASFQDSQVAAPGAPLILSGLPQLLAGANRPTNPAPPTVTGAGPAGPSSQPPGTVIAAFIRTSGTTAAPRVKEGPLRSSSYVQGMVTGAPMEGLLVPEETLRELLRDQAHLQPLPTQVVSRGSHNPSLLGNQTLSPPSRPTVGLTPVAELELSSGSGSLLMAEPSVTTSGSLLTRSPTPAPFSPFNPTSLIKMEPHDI
Chain of ETV1 (P50549 whole entry): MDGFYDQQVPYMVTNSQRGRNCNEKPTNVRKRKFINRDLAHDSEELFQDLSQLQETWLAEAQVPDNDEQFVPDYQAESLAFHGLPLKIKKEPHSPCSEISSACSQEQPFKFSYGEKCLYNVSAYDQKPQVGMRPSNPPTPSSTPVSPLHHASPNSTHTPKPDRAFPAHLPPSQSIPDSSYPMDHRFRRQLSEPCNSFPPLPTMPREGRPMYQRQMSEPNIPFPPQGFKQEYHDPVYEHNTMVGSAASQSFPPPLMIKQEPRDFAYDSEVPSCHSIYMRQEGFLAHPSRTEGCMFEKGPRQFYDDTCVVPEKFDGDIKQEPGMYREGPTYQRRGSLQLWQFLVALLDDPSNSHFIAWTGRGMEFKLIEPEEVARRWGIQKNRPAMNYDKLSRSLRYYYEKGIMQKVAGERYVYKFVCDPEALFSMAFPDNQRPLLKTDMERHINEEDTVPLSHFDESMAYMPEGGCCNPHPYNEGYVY
Chain of ELF1 (P32519 whole entry): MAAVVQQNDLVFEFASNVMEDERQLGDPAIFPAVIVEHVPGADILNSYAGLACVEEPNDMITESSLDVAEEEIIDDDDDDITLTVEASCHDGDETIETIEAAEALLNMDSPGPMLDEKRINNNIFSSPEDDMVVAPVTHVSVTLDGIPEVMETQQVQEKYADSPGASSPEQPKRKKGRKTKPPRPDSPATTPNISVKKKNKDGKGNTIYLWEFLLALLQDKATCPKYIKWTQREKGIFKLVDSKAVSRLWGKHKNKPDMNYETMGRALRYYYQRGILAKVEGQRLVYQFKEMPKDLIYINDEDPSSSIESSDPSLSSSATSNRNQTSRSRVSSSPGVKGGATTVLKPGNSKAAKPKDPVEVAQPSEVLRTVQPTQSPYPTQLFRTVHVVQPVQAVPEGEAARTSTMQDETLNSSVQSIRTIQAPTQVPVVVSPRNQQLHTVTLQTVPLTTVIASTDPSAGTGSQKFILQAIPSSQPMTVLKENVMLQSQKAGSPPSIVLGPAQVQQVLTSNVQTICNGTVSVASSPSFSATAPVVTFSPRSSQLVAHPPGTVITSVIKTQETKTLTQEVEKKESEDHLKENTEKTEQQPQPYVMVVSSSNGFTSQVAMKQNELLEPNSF
Chain of ETV5 (P41161 whole entry): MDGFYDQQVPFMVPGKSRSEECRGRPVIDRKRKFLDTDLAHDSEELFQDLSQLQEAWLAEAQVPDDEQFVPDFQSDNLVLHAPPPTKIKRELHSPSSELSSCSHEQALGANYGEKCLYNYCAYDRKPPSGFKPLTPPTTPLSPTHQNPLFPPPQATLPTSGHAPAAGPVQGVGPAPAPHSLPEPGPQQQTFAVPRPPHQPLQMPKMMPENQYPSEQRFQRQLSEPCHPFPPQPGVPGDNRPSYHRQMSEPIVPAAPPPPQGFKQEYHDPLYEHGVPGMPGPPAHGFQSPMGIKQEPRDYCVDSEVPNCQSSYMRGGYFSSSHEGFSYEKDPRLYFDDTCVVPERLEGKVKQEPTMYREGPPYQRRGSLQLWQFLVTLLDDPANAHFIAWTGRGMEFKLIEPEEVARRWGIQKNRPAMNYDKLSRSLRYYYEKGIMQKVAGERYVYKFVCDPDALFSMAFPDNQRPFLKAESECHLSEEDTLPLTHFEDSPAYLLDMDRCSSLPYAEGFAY

AACTTT
binding signal (FLI1): 1.38 fold enrichment (6-mer frequency, TF over GST control)
binding signal (ELK1): 1.27 fold enrichment (6-mer frequency, TF over GST control)
binding signal (GABPA): 1.17 fold enrichment (6-mer frequency, TF over GST control)
binding signal (ERG): 1.16 fold enrichment (6-mer frequency, TF over GST control)
binding signal (ELF1): 1.23 fold enrichment (6-mer frequency, TF over GST control)
binding signal (EHF): 1.18 fold enrichment (6-mer frequency, TF over GST control)
binding signal (SPI1): 1.23 fold enrichment (6-mer frequency, TF over GST control)
binding signal (SPIB): 1.32 fold enrichment (6-mer frequency, TF over GST control)
binding signal (ELK3): 1.2 fold enrichment (6-mer frequency, TF over GST control)
binding signal (FEV): 1.18 fold enrichment (6-mer frequency, TF over GST control)
binding signal (ETV5): 1.19 fold enrichment (6-mer frequency, TF over GST control)
binding signal (HSF1): 1.68 fold enrichment (6-mer frequency, TF over GST control)
binding signal (SPIC): 1.45 fold enrichment (6-mer frequency, TF over GST control)
binding signal (ELF4): 1.19 fold enrichment (6-mer frequency, TF over GST control)
binding signal (ELK4): 1.32 fold enrichment (6-mer frequency, TF over GST control)
binding signal (ETV2): 1.3 fold enrichment (6-mer frequency, TF over GST control)
binding signal (ELF3): 1.33 fold enrichment (6-mer frequency, TF over GST control)
binding signal (CRX): 1.27 fold enrichment (6-mer frequency, TF over GST control)
binding signal (ETV1): 1.23 fold enrichment (6-mer frequency, TF over GST control)

Source: publication PMC7862700, “An all-to-all approach to the identification of sequence-specific readers for epigenetic DNA modifications on cytosine”
